Reference: PubChem BioAssay (EPA / NIEHS)
Several values for one entry are separate records, joined by “and”; a condition that tells them apart may be missing. Identical values can stand only once. Some compounds were tested as several samples or in several runs, with calls that do not always agree. Activity calls are given as the source filed them. The calls were made as follows: active = hit-call score of the fitted dose curve at least 0.9, where 1 is the maximum; inactive = score below 0.9.

Experiment: CCTE_Shafer_MEA_acute_per_network_burst_spike_number_mean: CCTE's Neural Acute Assay for Average Number of Spikes in a Network Burst, Shafer Lab (AID 2284019)
Procedure: CCTE_Shafer_MEA_acute assay is conducted using Axion Biosystems 48 well microelectrode array (MEA) plates and Maestro recording system. Each well of the MEA plate contains a grid of 16 microelectrodes embedded in the culture surface. Electrically active cells, such as neurons, can be cultured over the electrodes, and electrical activity in these cells can be recorded extracellularly. The spontaneous firing of neurons is captured from each electrode on a microsecond timescale providing both temporally and spatially precise data. […] The CCTE_Shafer_MEA_acute assay uses primary cultures of rat cortical neurons. As these cultures mature over time, neural networks develop functional activity and form cohesive networks in which electrical activity can be highly coordinated. Baseline 40-minute recordings are made on days post-plating 13 or 15, followed by a secondary 40-minute recording after chemical exposure.CCTE_Shafer_MEA_acute_per_network_burst_spike_number_mean is a component of the CCTE_Shafer_MEA_acute assay. It measures the average number of spikes (action potential firings) in a network burst (temporally-clustered group of spikes across multiple electrodes) as the total number of spikes in a network burst divided by the number of network bursts during a recording in a microelectrode array (MEA) using Axion Biosystems Maestro 768 channel amplifier with the AxIS adaptive spike detector. The recordings before and after chemical treatment are used to calculate a percent change in the mean number of spikes in a network burst in each well.Data from the assay component CCTE_Shafer_MEA_acute_per_network_burst_spike_number_mean was analyzed into 1 assay endpoint. This assay endpoint, CCTE_Shafer_MEA_acute_per_network_burst_spike_number_mean, was analyzed in the negative analysis fitting direction relative to DMSO as the negative control and baseline of activity. Using a type of functional reporter, gain or loss-of-signal activity can be used to understand electrical activity.
Spontaneous activity in the cortical cultures was recorded using an Axion Biosystems Maestro 768 channel amplifier and Axion Integrated Studios (AxIS) v1.8 (or later) software. The amplifier recorded from all channels simultaneously (gain = 1200 x; sampling rate = 12.5 kHz/channel): raw signals were filtered with a Butterworth band-pass filter (300-5000 Hz), which filters out slower local field potentials leaving only fast potentials, i.e., "spikes", arising from extracellular currents associated with action potentials (Pine 2006; Wheeler and Nam 2011). On-line spike detection of filtered signals was conducted with the AxIS adaptive spike detector, using a threshold of 8x the root mean squared (rms) noise on each channel. Any electrodes with rms noise levels greater than 5 uV were grounded (e.g., no data were recorded). Once grounded, an electrode was grounded for the duration of the experiment. All recordings were conducted at 37 C. Wells were deemed usable if on the day of the exposure >/= 10 electrodes were active (defined as >/= 5 spikes/min). On DIV 13 or 15, a minimum of three wells from one cortical culture preparation were treated with each compound (0.03-40 uM). Prior to recording baseline activity, each mwMEA plate was placed in the Maestro at 37 C and allowed to sit for 20 min while firing rates stabilized. Baseline activity (40 min) was recorded before the addition of each compound. An additional 40 min of spontaneous activity was recorded in the presence of each compound. Changes in network parameters relative to baseline were assessed following compound treatment.

Row | SMILES | outcome | AC50
1 | N#Cc1c(Cl)c(Cl)c(Cl)c(C#N)c1Cl | inactive | –
2 | CC[C@H](C)[C@H]1O[C@]2(C=C[C@@H]1C)C[C@@H]1C[C@@H](C/C=C(\C)[C@@H](O[C@H]3C[C@H](OC)[C@@H](O[C@H]4C[C@H](OC)[C@@H](O)[C@H](C)O4)[C@H](C)O3)[C@@H](C)/C=C/C=C3\CO[C@@H]4[C@H](O)C(C)=C[C@@H](C(=O)O1)[C@]34O)O2 (tested in a mixture with another compound) | – | 0.0134 µM (active)
3 | ClC1C(Cl)C(Cl)C(Cl)C(Cl)C1Cl (centres undefined) | – | 1.23 µM (active)
4 | O=C(O)CCCOc1ccc(Cl)cc1Cl | inactive | –
5 | CNC(=O)CSP(=S)(OC)OC | inactive | –
6 | CCC(C)Nc1c([N+](=O)[O-])cc(C(C)(C)C)cc1[N+](=O)[O-] (centres undefined) | inactive | –
7 | CC(C)N(C(=O)COc1nnc(C(F)(F)F)s1)c1ccc(F)cc1 | inactive | –
8 | O=S1OCC2C(CO1)C1(Cl)C(Cl)=C(Cl)C2(Cl)C1(Cl)Cl (centres undefined) | – | 230 nM (active) and 56 nM (active)
9 | CNC(=O)/C=C(\C)OP(=O)(OC)OC | inactive | –
10 | Oc1cc(Cl)ccc1Oc1ccc(Cl)cc1Cl | inactive | –
11 | Oc1ccc(Cl)cc1Cc1ccccc1 | – | 1.57 µM (active)
12 | CCC(C)(C)C(=O)OC1=C(c2ccc(Cl)cc2Cl)C(=O)OC12CCCCC2 | inactive | 20 µM (active)
13 | O=C1c2ccccc2C(=O)N1SC(Cl)(Cl)Cl | inactive | –
14 | CC1(C)C(C=C(Cl)Cl)C1C(=O)OC(C#N)c1ccc(F)c(Oc2ccccc2)c1 (centres undefined) | – | 54.4 nM (active) and 609 nM (active)
15 | C[C@H]1[C@H](c2ccc(Cl)cc2)SC(=O)N1C(=O)NC1CCCCC1 | – | 9.24 µM (active)
16 | COP(=S)(OC)Oc1ccc(SC)c(C)c1 | inactive | –
17 | CC(C)OC(=O)Nc1cccc(Cl)c1 | inactive | –
18 | N#CN | inactive | –
19 | CCCN(CCC)c1c([N+](=O)[O-])cc(C(F)(F)F)cc1[N+](=O)[O-] | inactive | –
20 | O=[N+]([O-])/N=C1\NCCN1Cc1ccc(Cl)nc1 | inactive | –
21 | O=S(=O)(O)C(F)(F)C(F)(F)C(F)(F)C(F)(F)C(F)(F)C(F)(F)C(F)(F)C(F)(F)F | inactive | –
22 | CCCN(CCOc1c(Cl)cc(Cl)cc1Cl)C(=O)n1ccnc1 | – | 33.6 µM (active)
23 | Clc1ccccc1-c1nnc(-c2ccccc2Cl)nn1 | inactive | –
